According to PubChem BioAssay (EPA / NIEHS):
Results filed as inconclusive are left out. The source holds several records for some structures; these can differ, active in one and inactive in another. The source made the active and inactive calls. Rule for the calls, unless noted: active = hit-call score of the fitted dose curve at least 0.9, where 1 is the maximum; inactive = score below 0.9.

Tests used:
[1] = biological target: Glucocorticoid receptor (Homo sapiens) (UniProt P04150); test: ATG_GR_TRANS: Attagene TRANS-FACTORIAL HepG2 Assay for human Glucocorticoid Receptor (GR) (AID 2282978; active = hit-call score of the fitted dose curve at least 0.9, where 1 is the maximum;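 note: activators score as hits since higher reporter transcript over DMSO is fitted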); conditions: HepG2 Attagene TRANS GR reporter, mRNA transcription
How it was run: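 Fluorescent capillary-electrophoresis quantitation of reporter mRNA is the readout, taken 24 h after dosing human HepG2 cells carrying transiently transfected GAL4-UAS reporter units activated by chimeric NR-GAL4 fusions; activity scored as induction over DMSO.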

[2] = biological target: Bile acid receptor (Homo sapiens) (UniProt Q96RI1); test: ATG_FXR_TRANS: Attagene TRANS-FACTORIAL HepG2 Assay for Farnesoid X Receptor (FXR) (AID 2282979; active = hit-call score of the fitted dose curve at least 0.9, where 1 is the maximum;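 note: hits raise reporter mRNA above DMSO so AC50 marks FXR activation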); conditions: HepG2 Attagene TRANS FXR-GAL4 reporter transcription
How it was run: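 Read-out: fluorescent reporter transcripts quantified by capillary electrophoresis after RT-PCR of total RNA. Source cells were HepG2 transiently carrying chimeric NR-GAL4 plus GAL4-UAS reporter units, dosed 24 h. Activity fitted upward relative to DMSO baseline.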

[3] = ATG_M_06_TRANS: Attagene TRANS-FACTORIAL HepG2 Assay for M06 Transcription Factor (Internal Marker) (AID 2282983; active = hit-call score of the fitted dose curve at least 0.9, where 1 is the maximum); conditions: HepG2 Attagene TRANS M06 internal marker reporter
How it was run: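 Read-out: fluorescent reporter cDNA fragments resolved by capillary electrophoresis after RT-PCR and HpaI cut. Source cells were HepG2 carrying transfected multi-reporter GAL4 constructs, dosed 24 h. Increase over DMSO control analysed.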

[4] = ATG_M_32_TRANS: Attagene TRANS-FACTORIAL HepG2 Assay for M32 Transcription Factor (Internal Marker) (AID 2282984; active = hit-call score of the fitted dose curve at least 0.9, where 1 is the maximum); conditions: HepG2 Attagene TRANS M32 internal marker reporter
How it was run: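 Internal-marker readout from a multiplexed transcription reporter panel. HepG2 cells were transfected with GAL4-UAS reporter units, treated 24 hours, and reporter transcript levels determined by fluorescence after RT-PCR and capillary separation.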

[5] = biological target: Transcriptional activator Myb (Homo sapiens) (UniProt P10242); test: ATG_Myb_CIS: Attagene CIS-FACTORIAL HepG2 Assay for human Myeloblastosis (Myb) Proto-Oncogene Transcription Factor (AID 2282986); conditions: HepG2 Attagene CIS-FACTORIAL Myb reporter transcription; actives raise or lower the signal
How it was run: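 Reporter transcript levels, quantified by fluorescent RT-PCR and capillary electrophoresis, serve as the read-out. Transfected HepG2 cells carrying cis-promoter reporter units are dosed for 24 hours, and curves are fitted bidirectionally against DMSO controls.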

[6] = biological target: Nuclear respiratory factor 1 (Homo sapiens) (UniProt Q16656); test: ATG_NRF1_CIS: Attagene CIS-FACTORIAL HepG2 Assay for human Nuclear Respiratory Factor 1 (NRF1) Orphan Gene (AID 2282987); conditions: HepG2 NRF1 cis-element reporter, Attagene multiplex; actives raise or lower the signal
How it was run: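 Multiplexed cis-reporter assay, HepG2 cells, 24 h treatment. Total RNA → oligo(dT) RT → PCR with reporter-specific primers → 6-FAM primer extension → HpaI cut → CE. Bidirectional fit vs DMSO.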

[7] = ATG_NFI_CIS: Attagene CIS-FACTORIAL HepG2 Assay for human Nuclear Factor I (NFI) (AID 2282989); conditions: HepG2 cis-regulatory reporter, NFI response element transcription; actives raise or lower the signal
How it was run: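 Multiplexed cis-reporter system in human HepG2 cells reports native TF activity as reporter mRNA induction 24 h post-dose. Fragments labelled with 6-FAM, HpaI-digested and resolved by capillary electrophoresis; activity fitted both directions versus DMSO.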

[8] = biological target: Myc proto-oncogene protein (Homo sapiens) (UniProt P01106); test: ATG_Myc_CIS: Attagene CIS-FACTORIAL HepG2 Assay for human Myelocytomatosis (Myc) Proto-Oncogene Transcription Factor (AID 2282990); conditions: HepG2, Attagene cis-reporter transcription factor activity; actives raise or lower the signal
How it was run: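 Read-out: fluorescent reporter mRNA fragments resolved by capillary electrophoresis after RT-PCR. Human HepG2 liver cells carried transfected cis-element reporter units and were dosed for 24 h. Gain or loss of signal fitted relative to DMSO baseline.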

[9] = ATG_NF_kB_CIS: Attagene CIS-FACTORIAL HepG2 Assay for human Nuclear Factor Kappa B (NF-kB) (AID 2282991); conditions: HepG2 Attagene cis-factorial NF-kB reporter mRNA; actives raise or lower the signal
How it was run: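 Transient MRTU transfection of human HepG2 liver cells → 24 h chemical exposure → total RNA, oligo(dT) RT → PCR, 6-FAM primer extension, HpaI digest 2 h 37 C → CE fragment analysis. Bidirectional fitting, DMSO negative control.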

[10] = ATG_NRF2_ARE_CIS: Attagene CIS-FACTORIAL HepG2 Assay for human Nuclear Factor Erythroid 2 Related Factor 2 (NFR2) response to Antioxidant Response Elements (ARE) (AID 2282992); conditions: HepG2 Attagene ARE/NRF2 reporter, transcription factor activity; actives raise or lower the signal
How it was run: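 Endogenous transcription factor activity read out as reporter transcript levels (RT-PCR plus capillary electrophoresis, fluorescence) in transiently transfected HepG2 cells. Measured at 24 h after dosing; gain or loss of signal fitted versus DMSO.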

[11] = ATG_Oct_MLP_CIS: Attagene CIS-FACTORIAL HepG2 Assay for human Octamer-Binding Transcription Factor (Oct) (AID 2282993); conditions: HepG2 Attagene cis-factorial Oct reporter, mRNA; actives raise or lower the signal
How it was run: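 After 24 h compound exposure, transfected HepG2 cells were lysed for total RNA; reporter-specific cDNA was PCR-amplified, fluorescently labelled and sized by capillary electrophoresis. Bidirectional curve fitting used DMSO as baseline.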

[12] = biological target: Cellular tumor antigen p53 (Homo sapiens) (UniProt P04637); test: ATG_p53_CIS: Attagene CIS-FACTORIAL HepG2 Assay for human p53 Transcription Factor (AID 2282994); conditions: HepG2 p53 cis-element reporter, Attagene mRNA; actives raise or lower the signal
How it was run: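 Endogenous p53 activity read in transiently transfected HepG2 from a cis-element-driven reporter transcript after 24 h exposure. RNA reverse-transcribed, PCR-amplified, fluorescently labelled and sized by capillary electrophoresis; gain or loss fitted against DMSO baseline.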

[13] = BSK_3C_TissueFactor: BioMAP Diversity Plus: 3C Assay for Tissue Factor Biomarker Activity (AID 2282997); conditions: BioMAP 3C HUVEC, tissue factor biomarker readout; actives raise or lower the signal
How it was run: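 HUVEC, 3C system, 24 h post-dose; Tissue Factor by ELISA; bidirectional fit vs DMSO baseline.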

[14] = BSK_3C_uPAR: BioMAP Diversity Plus: 3C Assay for Urokinase-type plasminogen activator receptor (uPAR) Biomarker Activity (AID 2282998); conditions: BioMAP 3C HUVEC, uPAR biomarker ELISA; actives raise or lower the signal
How it was run: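 Values derive from bidirectional curve fitting relative to DMSO, which served as baseline of activity. uPAR was measured by ELISA in human umbilical vein endothelial primary cultures 24 h after compound addition.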

[15] = BSK_3C_VCAM1: BioMAP Diversity Plus: 3C Assay for Vascular cell adhesion molecule 1 (VCAM1) Biomarker Activity (AID 2282999); conditions: BioMAP 3C HUVEC, VCAM1 ELISA, cytokine-stimulated; actives raise or lower the signal
How it was run: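 HUVEC primary cells, 24 h compound exposure; VCAM-1 by ELISA; gain/loss of signal fitted bidirectionally vs DMSO baseline.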

[16] = BSK_4H_Eotaxin3: BioMAP Diversity Plus: 4H Assay for Eotaxin 3 Biomarker Activity (AID 2283000); conditions: primary human endothelial cells (HUVEC); actives raise or lower the signal
How it was run: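 Readout is Eotaxin-3 (CCL26) level by ELISA in primary human umbilical vein endothelial cells harvested 24 h after chemical exposure; activity fitted in both directions against DMSO control.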

[17] = biological target: Hepatocyte nuclear factor 4-alpha (Homo sapiens) (UniProt P41235); test: ATG_HNF4a_TRANS: Attagene TRANS-FACTORIAL HepG2 Assay for human Hepatocyte Nuclear Factor 4 alpha (HNF4a) (AID 2282982; active = hit-call score of the fitted dose curve at least 0.9, where 1 is the maximum); conditions: HepG2 HNF4a transactivation reporter, mRNA readout
How it was run: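 Endpoint reflects transcriptional activation of a GAL4-UAS reporter by an HNF4a-GAL4 chimera in transfected HepG2 cells, 24 h post-dosing. Fluorescence from RT-PCR products separated by capillary electrophoresis; DMSO baseline.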

[18] = biological target: Nuclear receptor subfamily 4 group A member 2 (Homo sapiens) (UniProt P43354); test: ATG_NURR1_TRANS: Attagene TRANS-FACTORIAL HepG2 Assay for human Nuclear Receptor Related Protein 1 (NURR1) (AID 2282985; active = hit-call score of the fitted dose curve at least 0.9, where 1 is the maximum); conditions: HepG2 Attagene TRANS reporter, mRNA readout
How it was run: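 Endpoint: reporter mRNA increase relative to DMSO. HepG2 cells transfected with reporter units, treated 24 h; RNA processed by RT-PCR, labelling, HpaI digestion and capillary electrophoresis.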

[19] = biological target: Oxysterols receptor LXR-alpha (Homo sapiens) (UniProt Q13133); test: ATG_LXRa_TRANS: Attagene TRANS-FACTORIAL HepG2 Assay for human Liver X Receptor alpha (LXRa) (AID 2282980; active = hit-call score of the fitted dose curve at least 0.9, where 1 is the maximum); conditions: HepG2 Attagene TRANS reporter, LXRa transactivation
How it was run: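 Read-out: reporter transcript levels by RT-PCR plus capillary electrophoresis, fluorescence intensity. Transiently transfected HepG2, exogenous NR-GAL4 chimera, GAL4-UAS reporters; 24 h compound exposure. Activity = increase over DMSO negative control.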

[20] = biological target: Oxysterols receptor LXR-beta (Homo sapiens) (UniProt P55055); test: ATG_LXRb_TRANS: Attagene TRANS-FACTORIAL HepG2 Assay for human Liver X Receptor beta (LXRb) (AID 2282981; active = hit-call score of the fitted dose curve at least 0.9, where 1 is the maximum); conditions: HepG2 Attagene TRANS GAL4-LXRb reporter, mRNA
How it was run: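 Multiplexed reporter assay, HepG2, 24 h dosing. Fluorescence of labelled RT-PCR products after capillary electrophoresis gives transcript level; positive fitting direction relative to DMSO.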

Measured: AC50

Sequence of Glucocorticoid receptor (Homo sapiens) (P04150 whole entry, looked up, the tested form may be a part): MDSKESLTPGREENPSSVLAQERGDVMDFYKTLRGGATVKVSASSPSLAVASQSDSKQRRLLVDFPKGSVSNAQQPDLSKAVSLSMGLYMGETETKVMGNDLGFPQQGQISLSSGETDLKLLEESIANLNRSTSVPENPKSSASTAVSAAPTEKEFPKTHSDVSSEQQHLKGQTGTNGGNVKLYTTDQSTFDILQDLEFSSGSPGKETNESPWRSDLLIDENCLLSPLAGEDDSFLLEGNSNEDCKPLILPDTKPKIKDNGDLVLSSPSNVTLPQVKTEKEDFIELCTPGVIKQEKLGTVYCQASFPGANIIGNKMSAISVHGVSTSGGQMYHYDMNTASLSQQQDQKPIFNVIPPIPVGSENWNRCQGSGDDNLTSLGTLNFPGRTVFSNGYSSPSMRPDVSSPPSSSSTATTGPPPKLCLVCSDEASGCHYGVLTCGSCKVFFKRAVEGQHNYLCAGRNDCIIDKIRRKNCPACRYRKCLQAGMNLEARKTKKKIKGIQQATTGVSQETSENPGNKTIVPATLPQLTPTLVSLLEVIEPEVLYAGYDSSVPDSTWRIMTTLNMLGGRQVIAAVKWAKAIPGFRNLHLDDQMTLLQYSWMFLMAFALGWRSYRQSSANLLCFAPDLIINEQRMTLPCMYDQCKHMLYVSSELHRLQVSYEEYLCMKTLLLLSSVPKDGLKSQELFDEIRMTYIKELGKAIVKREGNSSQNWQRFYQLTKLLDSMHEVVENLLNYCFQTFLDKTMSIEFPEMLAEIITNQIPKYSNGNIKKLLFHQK
Sequence of Nuclear respiratory factor 1 (Homo sapiens) (Q16656 whole entry, looked up): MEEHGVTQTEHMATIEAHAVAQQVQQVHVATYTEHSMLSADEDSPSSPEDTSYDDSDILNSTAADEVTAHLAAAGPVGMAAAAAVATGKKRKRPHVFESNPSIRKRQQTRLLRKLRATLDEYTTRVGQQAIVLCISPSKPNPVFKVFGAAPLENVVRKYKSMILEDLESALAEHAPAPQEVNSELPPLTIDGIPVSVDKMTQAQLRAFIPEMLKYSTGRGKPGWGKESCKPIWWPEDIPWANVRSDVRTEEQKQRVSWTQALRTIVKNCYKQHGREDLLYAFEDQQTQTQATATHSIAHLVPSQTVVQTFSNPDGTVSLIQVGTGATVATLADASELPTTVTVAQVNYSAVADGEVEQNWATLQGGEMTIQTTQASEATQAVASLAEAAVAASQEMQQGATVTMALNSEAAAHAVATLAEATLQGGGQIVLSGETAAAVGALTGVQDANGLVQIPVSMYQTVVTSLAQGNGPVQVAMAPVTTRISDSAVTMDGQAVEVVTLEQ
Sequence of Cellular tumor antigen p53 (Homo sapiens) (P04637 whole entry, looked up): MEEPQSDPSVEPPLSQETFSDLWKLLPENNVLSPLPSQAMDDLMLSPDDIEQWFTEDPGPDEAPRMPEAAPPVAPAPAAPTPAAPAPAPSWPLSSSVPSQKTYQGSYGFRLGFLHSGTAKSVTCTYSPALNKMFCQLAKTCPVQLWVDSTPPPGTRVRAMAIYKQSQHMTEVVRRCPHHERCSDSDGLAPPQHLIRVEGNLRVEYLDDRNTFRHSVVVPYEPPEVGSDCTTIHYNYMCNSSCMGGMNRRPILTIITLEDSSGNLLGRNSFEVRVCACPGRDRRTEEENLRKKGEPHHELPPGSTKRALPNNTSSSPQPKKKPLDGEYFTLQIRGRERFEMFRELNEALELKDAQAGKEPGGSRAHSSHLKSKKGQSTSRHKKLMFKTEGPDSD
Sequence of Oxysterols receptor LXR-alpha (Homo sapiens) (Q13133 whole entry, looked up, the tested form may be a part): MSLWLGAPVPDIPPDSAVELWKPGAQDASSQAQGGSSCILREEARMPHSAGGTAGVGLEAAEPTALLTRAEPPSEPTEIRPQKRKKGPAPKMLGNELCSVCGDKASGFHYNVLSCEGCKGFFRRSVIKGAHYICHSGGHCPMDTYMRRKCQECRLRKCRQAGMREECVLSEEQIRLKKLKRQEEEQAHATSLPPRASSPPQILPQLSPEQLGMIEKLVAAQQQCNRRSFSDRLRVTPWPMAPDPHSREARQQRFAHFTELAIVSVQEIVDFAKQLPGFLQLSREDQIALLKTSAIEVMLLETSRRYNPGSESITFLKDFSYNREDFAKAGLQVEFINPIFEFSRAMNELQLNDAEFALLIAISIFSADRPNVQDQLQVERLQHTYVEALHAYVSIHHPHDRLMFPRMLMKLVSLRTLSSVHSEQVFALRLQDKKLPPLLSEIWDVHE
Sequence of Oxysterols receptor LXR-beta (Homo sapiens) (P55055 whole entry, looked up, the tested form may be a part): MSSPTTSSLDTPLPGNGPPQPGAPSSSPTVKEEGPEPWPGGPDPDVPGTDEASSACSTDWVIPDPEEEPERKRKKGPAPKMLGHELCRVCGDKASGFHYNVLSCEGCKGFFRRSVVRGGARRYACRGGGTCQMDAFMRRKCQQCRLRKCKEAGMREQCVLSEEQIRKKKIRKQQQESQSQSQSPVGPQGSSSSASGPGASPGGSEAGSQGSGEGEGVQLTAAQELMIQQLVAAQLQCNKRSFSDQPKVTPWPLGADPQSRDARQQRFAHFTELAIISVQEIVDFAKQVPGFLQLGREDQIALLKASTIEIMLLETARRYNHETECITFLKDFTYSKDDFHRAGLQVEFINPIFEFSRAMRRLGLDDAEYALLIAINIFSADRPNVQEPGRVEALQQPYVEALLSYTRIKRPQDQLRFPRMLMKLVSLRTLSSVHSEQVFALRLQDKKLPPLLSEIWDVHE
Sequence of Hepatocyte nuclear factor 4-alpha (Homo sapiens) (P41235 whole entry, looked up, the tested form may be a part): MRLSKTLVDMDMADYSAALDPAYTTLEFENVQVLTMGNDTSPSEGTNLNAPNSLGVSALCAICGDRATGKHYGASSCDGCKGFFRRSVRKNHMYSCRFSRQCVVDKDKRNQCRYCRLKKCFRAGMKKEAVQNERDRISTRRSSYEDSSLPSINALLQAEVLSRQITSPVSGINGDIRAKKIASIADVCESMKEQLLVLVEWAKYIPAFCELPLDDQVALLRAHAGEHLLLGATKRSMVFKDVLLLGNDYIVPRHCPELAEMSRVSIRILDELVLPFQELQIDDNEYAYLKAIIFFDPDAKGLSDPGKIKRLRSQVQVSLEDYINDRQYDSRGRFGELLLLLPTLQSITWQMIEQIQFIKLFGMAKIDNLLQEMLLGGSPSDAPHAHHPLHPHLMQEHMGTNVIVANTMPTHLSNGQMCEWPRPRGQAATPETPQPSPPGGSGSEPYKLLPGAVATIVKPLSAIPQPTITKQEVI
Sequence of Myc proto-oncogene protein (Homo sapiens) (P01106 whole entry, looked up, the tested form may be a part): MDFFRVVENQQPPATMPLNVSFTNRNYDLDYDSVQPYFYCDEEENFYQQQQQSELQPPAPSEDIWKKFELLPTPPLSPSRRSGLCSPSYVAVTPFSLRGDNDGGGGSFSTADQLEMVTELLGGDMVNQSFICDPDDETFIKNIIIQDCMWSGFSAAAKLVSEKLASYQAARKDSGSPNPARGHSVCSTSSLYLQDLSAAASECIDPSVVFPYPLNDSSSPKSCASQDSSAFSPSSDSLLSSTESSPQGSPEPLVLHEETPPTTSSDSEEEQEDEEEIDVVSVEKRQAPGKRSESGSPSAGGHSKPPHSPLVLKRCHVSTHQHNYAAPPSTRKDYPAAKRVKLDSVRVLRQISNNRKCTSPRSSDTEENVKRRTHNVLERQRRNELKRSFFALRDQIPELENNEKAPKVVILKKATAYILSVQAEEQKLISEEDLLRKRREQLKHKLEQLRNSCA
Sequence of Nuclear receptor subfamily 4 group A member 2 (Homo sapiens) (P43354 whole entry, looked up): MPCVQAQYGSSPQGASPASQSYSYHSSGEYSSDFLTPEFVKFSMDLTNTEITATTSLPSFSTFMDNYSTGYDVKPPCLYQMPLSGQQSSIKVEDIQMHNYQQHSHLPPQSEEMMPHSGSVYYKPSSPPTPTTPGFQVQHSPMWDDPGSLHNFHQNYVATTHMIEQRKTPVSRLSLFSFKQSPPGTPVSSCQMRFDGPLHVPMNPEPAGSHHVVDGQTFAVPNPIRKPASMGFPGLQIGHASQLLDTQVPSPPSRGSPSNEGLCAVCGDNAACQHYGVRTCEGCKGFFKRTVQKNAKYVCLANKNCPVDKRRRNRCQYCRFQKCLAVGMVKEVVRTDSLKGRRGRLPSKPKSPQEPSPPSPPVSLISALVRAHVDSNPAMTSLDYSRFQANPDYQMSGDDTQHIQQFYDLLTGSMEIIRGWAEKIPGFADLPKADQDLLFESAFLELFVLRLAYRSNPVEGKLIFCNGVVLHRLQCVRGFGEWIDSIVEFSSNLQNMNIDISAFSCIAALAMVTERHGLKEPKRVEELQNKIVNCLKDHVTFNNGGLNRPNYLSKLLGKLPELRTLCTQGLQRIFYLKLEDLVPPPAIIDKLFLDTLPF
Sequence of Transcriptional activator Myb (Homo sapiens) (P10242 whole entry, looked up): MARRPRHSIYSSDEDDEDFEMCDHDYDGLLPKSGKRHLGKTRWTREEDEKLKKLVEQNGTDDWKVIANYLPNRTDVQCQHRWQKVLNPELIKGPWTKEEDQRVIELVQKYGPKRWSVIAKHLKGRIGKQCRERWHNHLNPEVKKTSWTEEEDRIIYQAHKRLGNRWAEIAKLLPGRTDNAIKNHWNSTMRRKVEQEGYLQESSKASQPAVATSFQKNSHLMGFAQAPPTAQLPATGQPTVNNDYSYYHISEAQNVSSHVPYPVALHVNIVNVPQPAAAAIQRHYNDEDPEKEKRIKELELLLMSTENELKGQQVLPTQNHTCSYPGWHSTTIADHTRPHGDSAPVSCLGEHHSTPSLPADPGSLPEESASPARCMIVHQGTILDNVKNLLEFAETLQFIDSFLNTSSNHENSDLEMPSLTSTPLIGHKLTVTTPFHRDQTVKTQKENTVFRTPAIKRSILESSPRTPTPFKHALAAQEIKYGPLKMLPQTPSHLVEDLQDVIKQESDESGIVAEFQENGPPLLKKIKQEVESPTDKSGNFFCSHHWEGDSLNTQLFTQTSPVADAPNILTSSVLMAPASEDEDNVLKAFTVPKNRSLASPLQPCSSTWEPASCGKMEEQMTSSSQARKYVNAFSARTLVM

CCN(CC)C(=S)SSC(=S)N(CC)CC
inactive: [1] | [2] | [3] | [4]
active: [5] 162 µM | [6] 175 µM | [7] 158 µM | [8] 83.7 µM | [9] 27.6 µM | [10] 184 µM | [11] 144 µM | [12] 137 µM | [13] 20 µM | [14] 20.6 µM | [15] 28.9 µM | [16] 32.3 µM

COc1cc(C(C)C)c2c(c1)S(=O)(=O)N(COc1cc(=O)n3cccc(OCCN4CCCCC4)c3n1)C2=O
inactive: [1] | [17] | [4] | [18] | [5] | [13]
active: [2] 4.68 µM | [7] 3.64 µM | [8] 2.75 µM | [10] 1.29 µM | [11] 4.34 µM | [14] 2.89 µM | [15] 5.38 µM | [16] 8.57 µM

O=C(Cl)C(F)(F)C(F)(F)C(F)(F)C(=O)Cl
not listed: [5] | [6] | [8] | [9] | [18]
inactive: all other assays above

FC(F)=C(F)C(F)(F)C(F)(F)C(F)(F)C(F)(F)C(F)(F)C(F)(F)F
active: [10] 86.6 µM | [11] 267 µM
inactive: [1] | [2] | [19] | [4] | [18] | [6] | [7] | [10] | [11] | [12] | [13] | [14] | [15] | [16]

NCC(F)(F)C(F)(F)C(F)(F)C(F)(F)F
not listed: [5] | [9] | [20]
inactive: all other assays above

COc1cc2c(c(OC)c1OC)-c1ccc(OC)c(=O)cc1[C@@H](NC(C)=O)CC2
active: [6] 0.257 µM | [14] 0.149 µM | [15] 0.404 µM | [16] 0.148 µM
not listed: [4] | [5] | [12] | [17] | [18]
inactive: all other assays above

CC(C)c1nnc2ccc(-c3ocnc3-c3cc(F)ccc3F)cn12
active: [11] 130 µM | [13] 0.743 µM
inactive: [1] | [2] | [20] | [3] | [12] | [14] | [15] | [16]

O=S(=O)(O)CCC(F)(F)C(F)(F)C(F)(F)C(F)(F)C(F)(F)C(F)(F)F
inactive: all assays above

OCc1ccccc1
inactive: [1] | [20] | [17] | [3] | [4] | [18] | [5] | [7] | [8] | [10] | [11] | [13] | [14] | [15] | [16]
active: [18] 14.2 µM

O=C(O)[C@H](O)[C@@H](O)C(=O)O
not listed: [4] | [5] | [8] | [9] | [12] | [17] | [18]
inactive: all other assays above

CCCOc1ccc(S(=O)(=O)N2CCN(CC)CC2)cc1-c1nc2c(CC)n(Cc3ccccn3)nc2c(=O)[nH]1
active: [10] 43 µM
not listed: [6] | [8] | [9] | [12] | [17] | [19]
inactive: all other assays above

Cc1ccc(S(=O)(=O)NC(=O)NN2CCCCCC2)cc1
not listed: [2] | [5] | [6] | [8] | [9] | [12] | [17]
inactive: all other assays above
